The first experiment has as its target NKX3-2 (Homo sapiens, UniProt P78367 192-278, P234S). Nature of the experiment: PBM; 200 nM protein, PBS. As to conditions: dsDNA, one strand shown.
Sequence of NKX3-2 (Homo sapiens, UniProt P78367 192-278) (P78367 192-278): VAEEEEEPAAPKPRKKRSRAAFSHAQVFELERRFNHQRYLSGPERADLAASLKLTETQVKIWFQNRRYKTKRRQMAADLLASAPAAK
Sequence of NKX3-2 (Homo sapiens, UniProt P78367 192-278, P234S) (P78367 192-278 P234S): as the sequence (P78367 192-278) above, with P43S counted along it
For the sequence AGGCGCCG, the binding signal is 10.5 upbm affinity estimate (log intensity, higher = more binding, comparable within an allelic series).
Consider CAGGGAAG, for which the binding signal is 10.5 upbm affinity estimate (log intensity, higher = more binding, comparable within an allelic series).
In the case of CTGGCAAG, the binding signal is 10.5 upbm affinity estimate (log intensity, higher = more binding, comparable within an allelic series).
On to AGCATTCC, for which the binding signal was 10.4 upbm affinity estimate (log intensity, higher = more binding, comparable within an allelic series).
On the same count and under the same terms, in the case of AAGTGCCG it was 12.5 upbm affinity estimate (log intensity, higher = more binding, comparable within an allelic series).

The next experiment deals with CRX (Homo sapiens, UniProt O43186 26-111, R41L). The experiment in a line: PBM; 200 nM protein, PBS. Conditions: dsDNA, one strand shown.
Sequence of CRX (O43186 26-111 R41L): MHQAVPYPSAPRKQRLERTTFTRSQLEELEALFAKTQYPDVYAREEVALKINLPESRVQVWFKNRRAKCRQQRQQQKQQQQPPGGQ
Take GAGATTAC: the binding signal was 12.3 upbm affinity estimate (log intensity, higher = more binding, comparable within an allelic series).
Same read-out and setting: in the case of CCGCTTAA it was 10.9 upbm affinity estimate (log intensity, higher = more binding, comparable within an allelic series); in that of CCTAATAC, 10.6 upbm affinity estimate (log intensity, higher = more binding, comparable within an allelic series); in that of ATTAAGCG, 10.8 upbm affinity estimate (log intensity, higher = more binding, comparable within an allelic series).
For the sequence AGGCTTAG, the binding signal was 11.6 upbm affinity estimate (log intensity, higher = more binding, comparable within an allelic series).
The same measure, in the same setting: the same measure for ATTAAGAC: 11 upbm affinity estimate (log intensity, higher = more binding, comparable within an allelic series); for CCTAAGCC: 11.2 upbm affinity estimate (log intensity, higher = more binding, comparable within an allelic series).
Still for that read-out and setting: the same measure for ATAAGCCG: 12.3 upbm affinity estimate (log intensity, higher = more binding, comparable within an allelic series).
Same read-out and setting: in the case of CTTAATAC it was 11.3 upbm affinity estimate (log intensity, higher = more binding, comparable within an allelic series); in that of TAAGACGA, 10.2 upbm affinity estimate (log intensity, higher = more binding, comparable within an allelic series); in that of ACGCTTAA, 10.3 upbm affinity estimate (log intensity, higher = more binding, comparable within an allelic series).
Turning to CAGATTAC, the binding signal is 12.3 upbm affinity estimate (log intensity, higher = more binding, comparable within an allelic series).
As for AGCATTAA, the binding signal was 10.9 upbm affinity estimate (log intensity, higher = more binding, comparable within an allelic series).
Same read-out and setting: in the case of GCATTAGC it was 10.5 upbm affinity estimate (log intensity, higher = more binding, comparable within an allelic series); in that of CGTCTTAA, 10.7 upbm affinity estimate (log intensity, higher = more binding, comparable within an allelic series).
Still for that read-out and setting: the same measure for CTTAATGC: 11 upbm affinity estimate (log intensity, higher = more binding, comparable within an allelic series).
Take CTTTATCC: the binding signal is 10.7 upbm affinity estimate (log intensity, higher = more binding, comparable within an allelic series).
Regarding GCTTAAGA, the binding signal is 11.1 upbm affinity estimate (log intensity, higher = more binding, comparable within an allelic series).
On the same count and under the same terms, in the case of GCTAAGAC it was 10.2 upbm affinity estimate (log intensity, higher = more binding, comparable within an allelic series); in that of CTTAAGAC, 10.7 upbm affinity estimate (log intensity, higher = more binding, comparable within an allelic series); in that of CGGCTTAG, 11.9 upbm affinity estimate (log intensity, higher = more binding, comparable within an allelic series).
The same measure, in the same setting: the same measure for CGCATTAG: 10.4 upbm affinity estimate (log intensity, higher = more binding, comparable within an allelic series); for AGTATTAG: 10.8 upbm affinity estimate (log intensity, higher = more binding, comparable within an allelic series).
On the same count and under the same terms, the same measure for ACTAAGAC: 10.1 upbm affinity estimate (log intensity, higher = more binding, comparable within an allelic series); for AGCTTAAG: 11.6 upbm affinity estimate (log intensity, higher = more binding, comparable within an allelic series).
Consider ACTAAGCT, for which the binding signal is 11.4 upbm affinity estimate (log intensity, higher = more binding, comparable within an allelic series).
Same read-out and setting: in the case of CTAAGCCA it was 10.7 upbm affinity estimate (log intensity, higher = more binding, comparable within an allelic series); in that of CTAATGCC, 10.1 upbm affinity estimate (log intensity, higher = more binding, comparable within an allelic series).
For ATAATCTA, the binding signal was 12.4 upbm affinity estimate (log intensity, higher = more binding, comparable within an allelic series).
The same measure, in the same setting: in the case of AGTATTAA it was 11 upbm affinity estimate (log intensity, higher = more binding, comparable within an allelic series); in that of ACTAATAC, 10.7 upbm affinity estimate (log intensity, higher = more binding, comparable within an allelic series).
Still for that read-out and setting: the same measure for GGTGTTAA: 10.2 upbm affinity estimate (log intensity, higher = more binding, comparable within an allelic series).
Same read-out and setting: the same measure for ATCTTAAG: 10.8 upbm affinity estimate (log intensity, higher = more binding, comparable within an allelic series).
In the case of GTCTTAAC, the binding signal is 10.3 upbm affinity estimate (log intensity, higher = more binding, comparable within an allelic series).
Same read-out and setting: in the case of CTAATACC it was 11.2 upbm affinity estimate (log intensity, higher = more binding, comparable within an allelic series).

Another experiment addresses NKX3-2 (Homo sapiens, UniProt P78367 192-278). The experiment in a line: PBM; 200 nM protein, PBS. Conditions: dsDNA, one strand shown.
Turning to AGGCGCCG, the binding signal was 10.5 upbm affinity estimate (log intensity, higher = more binding, comparable within an allelic series).
Same read-out and setting: in the case of CAGGGAAG it was 10.5 upbm affinity estimate (log intensity, higher = more binding, comparable within an allelic series).
Same read-out and setting: the same measure for CTGGCAAG: 10.5 upbm affinity estimate (log intensity, higher = more binding, comparable within an allelic series); for AGCATTCC: 10.4 upbm affinity estimate (log intensity, higher = more binding, comparable within an allelic series); for AAGTGCCG: 12.6 upbm affinity estimate (log intensity, higher = more binding, comparable within an allelic series).

These data come from PMC11006913.
